# Tests used:
# [1] = molecular target: T1, Ephrin type-B receptor 2 (Homo sapiens) (UniProt P29323); conditions: at 1 µM
# T1 sequence (whole entry): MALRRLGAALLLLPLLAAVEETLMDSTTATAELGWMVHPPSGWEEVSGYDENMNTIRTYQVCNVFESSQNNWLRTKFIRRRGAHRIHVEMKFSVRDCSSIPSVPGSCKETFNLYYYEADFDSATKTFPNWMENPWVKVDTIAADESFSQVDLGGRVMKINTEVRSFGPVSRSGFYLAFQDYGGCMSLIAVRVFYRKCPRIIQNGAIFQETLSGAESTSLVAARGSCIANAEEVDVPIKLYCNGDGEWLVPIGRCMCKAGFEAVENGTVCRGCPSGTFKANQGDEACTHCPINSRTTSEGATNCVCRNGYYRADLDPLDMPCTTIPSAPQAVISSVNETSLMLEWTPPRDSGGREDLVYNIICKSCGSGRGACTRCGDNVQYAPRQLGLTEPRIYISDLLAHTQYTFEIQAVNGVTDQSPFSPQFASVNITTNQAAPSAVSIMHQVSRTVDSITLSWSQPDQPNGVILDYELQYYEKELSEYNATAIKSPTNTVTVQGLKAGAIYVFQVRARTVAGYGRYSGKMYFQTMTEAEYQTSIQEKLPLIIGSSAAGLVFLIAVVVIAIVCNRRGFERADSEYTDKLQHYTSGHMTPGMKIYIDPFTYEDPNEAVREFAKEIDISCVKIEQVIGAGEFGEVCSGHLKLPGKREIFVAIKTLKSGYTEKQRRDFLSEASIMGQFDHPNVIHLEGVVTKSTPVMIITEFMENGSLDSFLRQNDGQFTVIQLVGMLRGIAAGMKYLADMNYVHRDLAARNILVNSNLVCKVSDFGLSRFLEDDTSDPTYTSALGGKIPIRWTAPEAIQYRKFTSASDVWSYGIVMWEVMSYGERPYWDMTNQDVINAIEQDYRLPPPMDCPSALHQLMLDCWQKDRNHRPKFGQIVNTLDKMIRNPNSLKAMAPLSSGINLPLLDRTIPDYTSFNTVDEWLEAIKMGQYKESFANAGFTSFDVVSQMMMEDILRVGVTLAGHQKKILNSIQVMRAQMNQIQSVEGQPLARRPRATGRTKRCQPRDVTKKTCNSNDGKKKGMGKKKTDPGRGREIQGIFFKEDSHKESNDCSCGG
# [2] = molecular target: T2, Ephrin type-B receptor 3 (Homo sapiens) (UniProt P54753); conditions: at 0.1 µM
# T2 sequence (whole entry): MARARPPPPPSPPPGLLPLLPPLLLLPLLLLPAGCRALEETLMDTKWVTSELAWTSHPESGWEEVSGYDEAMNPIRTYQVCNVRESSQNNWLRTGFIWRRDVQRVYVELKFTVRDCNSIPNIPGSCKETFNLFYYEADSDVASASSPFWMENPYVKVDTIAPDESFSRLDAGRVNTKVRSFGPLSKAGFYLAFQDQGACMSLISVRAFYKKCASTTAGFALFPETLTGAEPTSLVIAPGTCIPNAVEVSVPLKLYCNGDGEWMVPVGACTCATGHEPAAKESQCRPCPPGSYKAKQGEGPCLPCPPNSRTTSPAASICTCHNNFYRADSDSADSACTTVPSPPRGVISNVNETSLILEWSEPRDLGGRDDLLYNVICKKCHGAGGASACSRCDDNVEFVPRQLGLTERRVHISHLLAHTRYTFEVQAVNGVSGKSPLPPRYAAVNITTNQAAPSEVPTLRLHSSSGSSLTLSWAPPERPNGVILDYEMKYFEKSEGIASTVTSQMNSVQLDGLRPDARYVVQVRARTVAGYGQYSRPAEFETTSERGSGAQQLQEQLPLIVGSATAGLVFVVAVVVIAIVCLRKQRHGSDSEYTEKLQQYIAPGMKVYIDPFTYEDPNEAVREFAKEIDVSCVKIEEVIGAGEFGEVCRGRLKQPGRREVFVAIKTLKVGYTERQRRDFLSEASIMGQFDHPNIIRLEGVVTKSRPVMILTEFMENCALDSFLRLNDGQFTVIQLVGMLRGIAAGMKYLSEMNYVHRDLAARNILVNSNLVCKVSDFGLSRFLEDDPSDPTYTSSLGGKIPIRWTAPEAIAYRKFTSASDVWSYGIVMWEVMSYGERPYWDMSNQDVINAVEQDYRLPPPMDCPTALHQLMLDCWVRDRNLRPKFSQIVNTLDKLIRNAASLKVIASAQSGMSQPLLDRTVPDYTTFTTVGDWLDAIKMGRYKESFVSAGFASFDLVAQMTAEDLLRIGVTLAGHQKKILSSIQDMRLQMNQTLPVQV
# [3] = molecular target: T2, Ephrin type-B receptor 3 (Homo sapiens); conditions: at 1 µM
# [4] = molecular target: T3, Ephrin type-B receptor 4 (Homo sapiens) (UniProt P54760); conditions: at 0.1 µM
# T3 sequence (whole entry): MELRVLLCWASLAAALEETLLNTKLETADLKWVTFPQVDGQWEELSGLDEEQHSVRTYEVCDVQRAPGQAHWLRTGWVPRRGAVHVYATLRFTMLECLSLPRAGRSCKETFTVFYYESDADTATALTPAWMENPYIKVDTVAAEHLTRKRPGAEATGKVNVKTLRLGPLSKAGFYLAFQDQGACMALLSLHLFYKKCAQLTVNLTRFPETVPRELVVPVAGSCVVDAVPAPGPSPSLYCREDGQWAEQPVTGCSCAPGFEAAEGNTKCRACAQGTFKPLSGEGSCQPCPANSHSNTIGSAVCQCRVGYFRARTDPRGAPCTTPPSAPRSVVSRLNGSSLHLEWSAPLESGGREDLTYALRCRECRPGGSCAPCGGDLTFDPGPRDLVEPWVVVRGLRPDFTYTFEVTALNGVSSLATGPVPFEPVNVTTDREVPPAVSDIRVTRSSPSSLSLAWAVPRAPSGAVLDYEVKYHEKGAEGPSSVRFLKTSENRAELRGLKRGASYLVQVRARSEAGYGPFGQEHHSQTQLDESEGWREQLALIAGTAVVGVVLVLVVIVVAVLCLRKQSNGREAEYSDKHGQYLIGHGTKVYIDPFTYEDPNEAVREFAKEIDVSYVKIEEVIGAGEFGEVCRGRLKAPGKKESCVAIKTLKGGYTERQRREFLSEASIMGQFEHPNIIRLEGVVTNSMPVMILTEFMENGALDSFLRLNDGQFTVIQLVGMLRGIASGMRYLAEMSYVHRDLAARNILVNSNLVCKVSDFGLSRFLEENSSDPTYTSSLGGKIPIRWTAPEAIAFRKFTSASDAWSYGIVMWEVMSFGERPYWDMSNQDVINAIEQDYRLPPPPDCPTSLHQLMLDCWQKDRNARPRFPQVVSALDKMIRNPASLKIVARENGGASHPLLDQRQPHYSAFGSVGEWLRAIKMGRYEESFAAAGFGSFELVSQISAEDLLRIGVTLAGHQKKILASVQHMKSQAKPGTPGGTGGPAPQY
# [5] = molecular target: T3, Ephrin type-B receptor 4 (Homo sapiens); conditions: at 1 µM
# [6] = molecular target: Receptor tyrosine-protein kinase erbB-2 (Homo sapiens) (UniProt P04626); conditions: at 0.1 µM
# Chain of Receptor tyrosine-protein kinase erbB-2 (Homo sapiens) (P04626 whole entry): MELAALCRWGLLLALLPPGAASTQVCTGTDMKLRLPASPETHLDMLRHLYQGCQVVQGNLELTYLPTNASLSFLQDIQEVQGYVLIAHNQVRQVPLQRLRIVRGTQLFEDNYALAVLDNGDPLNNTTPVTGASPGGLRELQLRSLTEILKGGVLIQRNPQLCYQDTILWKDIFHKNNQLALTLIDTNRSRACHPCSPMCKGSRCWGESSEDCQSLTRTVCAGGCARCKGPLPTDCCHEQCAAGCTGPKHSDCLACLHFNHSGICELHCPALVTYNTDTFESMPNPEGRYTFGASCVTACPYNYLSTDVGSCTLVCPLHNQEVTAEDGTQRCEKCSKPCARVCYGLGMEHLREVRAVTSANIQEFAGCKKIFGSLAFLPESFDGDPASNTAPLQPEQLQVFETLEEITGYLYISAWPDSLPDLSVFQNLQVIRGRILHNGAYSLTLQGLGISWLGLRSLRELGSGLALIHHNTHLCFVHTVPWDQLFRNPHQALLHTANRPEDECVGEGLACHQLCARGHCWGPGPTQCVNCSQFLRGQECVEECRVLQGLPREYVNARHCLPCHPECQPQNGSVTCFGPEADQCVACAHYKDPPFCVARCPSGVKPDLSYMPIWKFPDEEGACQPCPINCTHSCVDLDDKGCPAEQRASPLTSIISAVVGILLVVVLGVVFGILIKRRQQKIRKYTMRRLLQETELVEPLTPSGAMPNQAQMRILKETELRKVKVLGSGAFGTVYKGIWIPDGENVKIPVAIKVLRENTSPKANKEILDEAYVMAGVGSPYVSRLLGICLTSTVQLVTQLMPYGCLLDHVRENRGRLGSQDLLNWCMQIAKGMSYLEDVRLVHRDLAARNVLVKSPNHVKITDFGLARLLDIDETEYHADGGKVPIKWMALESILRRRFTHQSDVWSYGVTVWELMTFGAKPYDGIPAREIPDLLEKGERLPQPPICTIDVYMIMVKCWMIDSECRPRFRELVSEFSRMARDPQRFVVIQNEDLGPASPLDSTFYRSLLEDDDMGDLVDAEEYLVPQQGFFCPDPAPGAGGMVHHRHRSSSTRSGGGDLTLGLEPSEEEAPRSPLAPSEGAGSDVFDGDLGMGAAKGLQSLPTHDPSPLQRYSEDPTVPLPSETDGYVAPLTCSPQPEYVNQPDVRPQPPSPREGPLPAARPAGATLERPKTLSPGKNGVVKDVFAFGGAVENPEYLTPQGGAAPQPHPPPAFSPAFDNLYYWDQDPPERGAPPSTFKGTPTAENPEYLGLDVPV
# [7] = molecular target: Receptor tyrosine-protein kinase erbB-2 (Homo sapiens) (UniProt P04626); conditions: at 1 µM
# [8] = molecular target: Receptor tyrosine-protein kinase erbB-4 (Homo sapiens) (UniProt Q15303); conditions: at 0.1 µM
# Chain of Receptor tyrosine-protein kinase erbB-4 (Homo sapiens) (Q15303 whole entry): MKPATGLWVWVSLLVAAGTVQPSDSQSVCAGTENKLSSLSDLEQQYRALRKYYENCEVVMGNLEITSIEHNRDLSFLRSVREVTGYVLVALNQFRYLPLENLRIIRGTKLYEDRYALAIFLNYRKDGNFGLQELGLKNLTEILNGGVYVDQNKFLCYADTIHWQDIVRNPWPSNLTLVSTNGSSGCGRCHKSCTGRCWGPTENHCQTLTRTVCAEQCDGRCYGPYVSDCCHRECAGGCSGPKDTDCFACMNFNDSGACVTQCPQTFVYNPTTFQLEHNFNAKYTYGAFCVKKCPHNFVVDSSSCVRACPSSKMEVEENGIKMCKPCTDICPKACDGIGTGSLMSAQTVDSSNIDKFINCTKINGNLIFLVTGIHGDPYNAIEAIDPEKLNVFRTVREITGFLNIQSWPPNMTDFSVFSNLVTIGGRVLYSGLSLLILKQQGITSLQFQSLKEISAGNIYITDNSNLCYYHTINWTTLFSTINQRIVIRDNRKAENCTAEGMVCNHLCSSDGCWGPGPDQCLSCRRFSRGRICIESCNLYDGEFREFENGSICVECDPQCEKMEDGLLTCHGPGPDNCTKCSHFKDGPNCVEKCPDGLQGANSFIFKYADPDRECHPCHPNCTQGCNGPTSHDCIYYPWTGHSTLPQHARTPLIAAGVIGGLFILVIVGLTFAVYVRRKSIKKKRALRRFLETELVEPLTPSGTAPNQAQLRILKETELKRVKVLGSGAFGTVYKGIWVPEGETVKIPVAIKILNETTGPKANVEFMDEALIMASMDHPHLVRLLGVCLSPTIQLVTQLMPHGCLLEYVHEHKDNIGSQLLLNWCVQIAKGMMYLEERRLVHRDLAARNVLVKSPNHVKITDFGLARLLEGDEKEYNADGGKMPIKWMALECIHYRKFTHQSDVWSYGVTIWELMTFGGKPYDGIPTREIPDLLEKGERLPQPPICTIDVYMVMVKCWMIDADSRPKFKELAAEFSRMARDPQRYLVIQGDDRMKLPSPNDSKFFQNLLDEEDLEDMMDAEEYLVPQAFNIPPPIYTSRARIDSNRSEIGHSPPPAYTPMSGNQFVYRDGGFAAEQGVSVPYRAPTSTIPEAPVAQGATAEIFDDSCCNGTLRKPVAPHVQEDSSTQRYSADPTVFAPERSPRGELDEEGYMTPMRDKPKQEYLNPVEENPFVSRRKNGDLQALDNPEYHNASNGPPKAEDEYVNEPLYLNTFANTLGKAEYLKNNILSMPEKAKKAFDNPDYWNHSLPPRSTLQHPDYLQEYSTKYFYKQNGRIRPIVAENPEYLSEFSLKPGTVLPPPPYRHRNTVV
# [9] = molecular target: Receptor tyrosine-protein kinase erbB-4 (Homo sapiens) (UniProt Q15303); conditions: at 1 µM
# [10] = molecular target: Tyrosine-protein kinase Fer (Homo sapiens) (UniProt P16591); conditions: at 0.1 µM
# [11] = molecular target: Tyrosine-protein kinase Fer (Homo sapiens) (UniProt P16591); conditions: at 1 µM
# [12] = molecular target: Tyrosine-protein kinase Fes/Fps (Homo sapiens) (UniProt P07332); conditions: at 0.1 µM
# Chain of Tyrosine-protein kinase Fes/Fps (Homo sapiens) (P07332 whole entry): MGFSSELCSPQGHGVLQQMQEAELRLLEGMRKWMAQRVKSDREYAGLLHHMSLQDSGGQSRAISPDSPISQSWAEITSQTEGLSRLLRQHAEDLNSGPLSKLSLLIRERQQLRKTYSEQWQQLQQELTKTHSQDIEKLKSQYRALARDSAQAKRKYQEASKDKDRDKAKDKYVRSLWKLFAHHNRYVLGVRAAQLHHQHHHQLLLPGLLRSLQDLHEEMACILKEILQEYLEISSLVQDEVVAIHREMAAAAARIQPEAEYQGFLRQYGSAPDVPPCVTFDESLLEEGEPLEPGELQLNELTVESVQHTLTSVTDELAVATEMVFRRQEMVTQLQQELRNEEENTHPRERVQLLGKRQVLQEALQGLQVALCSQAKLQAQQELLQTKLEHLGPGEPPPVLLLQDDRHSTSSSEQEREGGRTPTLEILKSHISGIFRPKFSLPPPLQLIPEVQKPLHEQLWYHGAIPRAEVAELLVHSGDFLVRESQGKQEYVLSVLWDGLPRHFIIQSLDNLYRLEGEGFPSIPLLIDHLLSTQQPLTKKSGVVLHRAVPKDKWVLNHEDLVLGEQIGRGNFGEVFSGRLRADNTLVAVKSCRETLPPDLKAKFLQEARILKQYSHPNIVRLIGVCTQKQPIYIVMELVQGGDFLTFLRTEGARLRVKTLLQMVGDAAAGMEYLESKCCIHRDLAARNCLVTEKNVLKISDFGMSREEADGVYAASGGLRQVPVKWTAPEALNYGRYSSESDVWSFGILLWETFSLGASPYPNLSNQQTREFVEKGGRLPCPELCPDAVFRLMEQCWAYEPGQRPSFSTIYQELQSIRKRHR
# [13] = molecular target: Tyrosine-protein kinase Fes/Fps (Homo sapiens) (UniProt P07332); conditions: at 1 µM
# [14] = molecular target: Fibroblast growth factor receptor 1 (Homo sapiens) (UniProt P11362); conditions: at 0.1 µM
# Chain of Fibroblast growth factor receptor 1 (Homo sapiens) (P11362 22-822 limits assumed): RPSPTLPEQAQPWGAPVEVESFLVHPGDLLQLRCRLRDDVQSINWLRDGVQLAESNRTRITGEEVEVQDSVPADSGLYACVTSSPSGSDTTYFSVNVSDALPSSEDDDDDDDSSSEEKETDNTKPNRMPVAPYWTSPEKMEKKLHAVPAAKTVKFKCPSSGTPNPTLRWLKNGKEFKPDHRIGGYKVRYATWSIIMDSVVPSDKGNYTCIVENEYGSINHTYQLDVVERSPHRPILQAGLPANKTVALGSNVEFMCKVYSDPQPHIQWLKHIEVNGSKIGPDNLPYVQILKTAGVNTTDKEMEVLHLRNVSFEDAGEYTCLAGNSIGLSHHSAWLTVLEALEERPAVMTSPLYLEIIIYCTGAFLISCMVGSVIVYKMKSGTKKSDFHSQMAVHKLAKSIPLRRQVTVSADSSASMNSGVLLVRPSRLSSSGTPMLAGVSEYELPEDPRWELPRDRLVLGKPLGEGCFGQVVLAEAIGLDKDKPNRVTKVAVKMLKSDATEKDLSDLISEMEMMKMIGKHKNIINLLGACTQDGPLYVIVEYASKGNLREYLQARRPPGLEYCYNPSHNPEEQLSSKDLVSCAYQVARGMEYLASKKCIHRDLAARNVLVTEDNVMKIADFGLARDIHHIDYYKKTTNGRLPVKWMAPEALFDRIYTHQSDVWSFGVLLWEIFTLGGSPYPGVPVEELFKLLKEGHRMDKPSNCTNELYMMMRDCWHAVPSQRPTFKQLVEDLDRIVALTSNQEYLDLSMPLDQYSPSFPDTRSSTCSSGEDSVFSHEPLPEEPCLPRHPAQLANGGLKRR
# [15] = molecular target: Fibroblast growth factor receptor 1 (Homo sapiens) (UniProt P11362); conditions: at 1 µM
# [16] = molecular target: Fibroblast growth factor receptor 2 (Homo sapiens) (UniProt P21802); conditions: at 0.1 µM
# [17] = molecular target: Fibroblast growth factor receptor 2 (Homo sapiens) (UniProt P21802); conditions: at 1 µM
# [18] = molecular target: Fibroblast growth factor receptor 3 (Homo sapiens) (UniProt P22607); conditions: at 0.1 µM
# Chain of Fibroblast growth factor receptor 3 (Homo sapiens) (P22607 23-806 limits assumed): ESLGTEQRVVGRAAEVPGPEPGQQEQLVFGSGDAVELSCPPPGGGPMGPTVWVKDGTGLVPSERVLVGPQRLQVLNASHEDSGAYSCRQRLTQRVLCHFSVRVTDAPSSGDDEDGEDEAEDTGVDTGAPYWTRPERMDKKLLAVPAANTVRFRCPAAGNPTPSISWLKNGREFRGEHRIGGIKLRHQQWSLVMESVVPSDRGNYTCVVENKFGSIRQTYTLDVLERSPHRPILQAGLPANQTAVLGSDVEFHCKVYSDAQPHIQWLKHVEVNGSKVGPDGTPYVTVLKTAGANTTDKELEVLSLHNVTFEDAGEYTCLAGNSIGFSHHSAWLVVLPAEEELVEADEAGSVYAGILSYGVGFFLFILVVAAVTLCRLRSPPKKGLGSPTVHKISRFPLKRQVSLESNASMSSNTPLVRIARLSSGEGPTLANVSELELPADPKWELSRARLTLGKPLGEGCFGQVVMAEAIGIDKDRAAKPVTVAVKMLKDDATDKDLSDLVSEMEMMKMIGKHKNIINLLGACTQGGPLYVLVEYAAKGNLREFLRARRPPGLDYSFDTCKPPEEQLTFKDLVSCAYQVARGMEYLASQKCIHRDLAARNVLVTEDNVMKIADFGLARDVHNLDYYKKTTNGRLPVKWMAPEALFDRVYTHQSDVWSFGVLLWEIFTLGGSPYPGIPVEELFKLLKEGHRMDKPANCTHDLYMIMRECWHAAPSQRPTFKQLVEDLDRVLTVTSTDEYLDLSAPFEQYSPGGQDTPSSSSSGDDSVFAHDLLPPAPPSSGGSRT
# [19] = molecular target: Fibroblast growth factor receptor 4 (Homo sapiens) (UniProt P22455); conditions: at 0.1 µM;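 also: values are mean percent inhibition of FGFR4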
# [20] = molecular target: Fibroblast growth factor receptor 3 (Homo sapiens) (UniProt P22607); conditions: at 1 µM
Compound,inhibition [1],inhibition [2],inhibition [3],inhibition [4],inhibition [5],inhibition [6],inhibition [7],inhibition [8],inhibition [9],inhibition [10],inhibition [11],inhibition [12],inhibition [13],inhibition [14],inhibition [15],inhibition [16],inhibition [17],inhibition [18],inhibition [19],inhibition [20]
CC(C)=Cc1cccc2c1/C(=N/Nc1ccc(S(N)(=O)=O)cc1)C(=O)N2,5.84%,2.65%,-0.21%,1.72%,2.38%,0.59%,4.72%,5.98%,4.74%,3.57%,20.1%,0.31%,2.29%,-0.4%,14.7%,3.88%,36.8%,3.36%,4.09%,
Cc1cc(O)cc(C)c1/C=C/c1cncc(-c2nn[nH]n2)c1,61.5%,-0.26%,5.69%,3.89%,46.2%,1.86%,0.56%,12.1%,36.7%,4.18%,11.9%,2.28%,3.8%,2.34%,3.83%,1.54%,13.3%,3.74%,-9.13%,2.92%
Nc1nc(-c2ccccn2)c(-c2ccc3ncccc3n2)s1,3.51%,2.99%,3.23%,2.74%,0.44%,1.34%,4.11%,7.11%,8.52%,0.93%,6.59%,2.12%,3.07%,7%,5.84%,3.92%,7.02%,5.15%,-1.61%,4.97%
CCn1c(-c2nonc2N)nc2c(C#CC(C)(C)O)nc(CN3CCCC3)cc21,-4.07%,2.42%,-2.06%,1.15%,0.96%,-1.45%,-6.25%,3.95%,-0.29%,-1.64%,0.06%,-1.26%,-0.58%,-3.25%,-2.63%,-0.04%,0.42%,-2.14%,-0.75%,-0.76%
CS(=O)(=O)CCN(CC#N)Cc1ccc(-c2ccc3ncnc(Nc4ccc(OCc5cccc(F)c5)c(Cl)c4)c3c2)o1,4.79%,-1.45%,-0.8%,-2.59%,-3.31%,12.4%,66.7%,33.6%,73.8%,-0.11%,1.14%,0.82%,0.27%,-3.34%,-4.3%,-1.21%,-2.13%,-1.19%,0.11%,-0.34%
CCn1c(-c2nonc2N)nc2cnc(Oc3cccc(NC(=O)c4ccc(OCCN5CCOCC5)cc4)c3)cc21,6.97%,6.88%,5.06%,3.21%,3.05%,4.69%,2%,5.15%,10.4%,3.9%,2.2%,2.8%,2.83%,1.76%,5.99%,4.83%,3.45%,3.36%,-4.45%,1.9%
COC(=O)Nc1nc2cc(Oc3ccc(NC(=O)Nc4cccc(C(=O)O)c4)cc3)ccc2[nH]1,3.77%,-0.56%,-3.97%,-2.57%,-4.05%,-0.03%,3.5%,2.52%,0.22%,-1.22%,2.49%,-0.49%,0.5%,-4.37%,-2.27%,-3.37%,5.77%,-1.47%,-6.8%,11.9%
O=C1NC(=O)C(c2ccc(Cl)cc2)=C1Nc1ccc(Cl)c(C(=O)O)c1,1.8%,-6.22%,-1.9%,-0.68%,-1.57%,-2.94%,-3.13%,-7.86%,-9.87%,1.93%,1.58%,-3.1%,-3%,-0.91%,2.2%,-2.69%,2.13%,1.31%,-0.4%,2.66%
COc1cc2ncn(-c3cc(O[C@H](C)c4ccccc4Cl)c(C(N)=O)s3)c2cc1OC,21.9%,3.78%,5.92%,4.27%,7.03%,2.23%,7.82%,7.95%,14%,4.62%,16.7%,3.81%,5.11%,4.42%,29.4%,12.3%,44.9%,9.47%,3.73%,
CN1CCC(C(=O)Nc2n[nH]c3nnc(-c4ccccc4)cc23)CC1,3.41%,6.23%,4.08%,2.18%,1.12%,5.08%,14.2%,17.7%,24.2%,3.91%,5.92%,3.95%,3.43%,5.69%,4.3%,5.82%,5.58%,5.57%,-8.44%,4.99%
CCn1c(-c2nonc2N)nc2ccncc21,,2.91%,-1.68%,-0.26%,0.27%,0.8%,-4.21%,7.5%,9.71%,2.5%,0.13%,0.83%,1.98%,0.47%,-1.46%,-0.14%,4.73%,0.49%,-8.14%,0.64%
CCn1c(-c2nonc2N)nc2c(C#CC(C)(C)O)nc(OC[C@@H](N)c3ccccc3)cc21,12.1%,0.34%,-0.22%,-2.4%,1.73%,-1.67%,-0.37%,-4.79%,-4.06%,,4.88%,-0.53%,5.13%,-3.47%,5.43%,-3.01%,0.85%,-1.33%,2.3%,-0.5%
Cc1ccc(NC(=O)c2ccnc(N3CCCC3)c2)cc1-c1ccc(C(=O)NCC2CC2)cc1,6.65%,1.72%,-1.41%,-3.04%,-2.95%,2.34%,-3.44%,6.37%,5.79%,0.77%,1.67%,5.28%,5.19%,-1.44%,2.19%,1.81%,7.09%,6.97%,-8.29%,4.11%
NS(=O)(=O)c1ccc(N/N=C2\C(=O)Nc3ccc(C(=O)NCCc4c[nH]cn4)cc32)cc1,16.2%,3.04%,0.13%,4.11%,6.29%,1.36%,1.09%,6.82%,7.51%,,,5.34%,8.37%,3.36%,12.1%,7.55%,11.5%,6.41%,4.66%,7.55%

# From ChEMBL document CHEMBL1961873, “Compounds: GSK PKIS; Assays: Nanosyn kinase panel” (2012)
